Hits are enriched below; roughly 6.2% of the tested compounds scored in any of these assays.
MARV entry inh: qHTS for inhibitors of binding or entry into cells for Marburg Virus; Potency, µM (series often up to 37.8 µM), usual class: inhibitors; hit rate 1.8% among 300,000; Marburg virus pseudotyped entry inhibition, cell reporter; calls by dose curve; tested in HEK293 cells
HCMV antiviral: qHTS Assay for inhibitors of the human cytomegalovirus (HCMV). HFF cells, HCMV-luciferase reporter, 72 h; hits give low values. activity change, negative = inhibition, % at 57.5 µM. hit rate 4.5% among 410,000; in the data active = activity change below about -60%; inconclusive = no clear call, values can overlap the other calls; inactive = above about -39%
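Luciferase read-out from HCMV-luciferase-infected HFFs (MOI 1 PFU/cell) 72 h post infection at 37C; compounds added after 16 h cell attachment; activity normalized between buffer-only basal and Salinomycin (10uM) inhibitor controls.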
LASV entry inh: qHTS for Inhibitors of binding or entry into cells for Lassa Virus; Lassa virus pseudotype entry inhibition, cell reporter; Potency, µM (series often up to 37.9 µM), most hits filed as inhibitors; hit rate 1.2% among 300,000; calls by dose curve; tested in HEK293 cells; note: nearly all actives have a fitted effect of over 50% in size
FMDV inh: High Throughput Screening for Foot and Mouth Disease Virus Antivirals. Potency, µM (top dose mostly 57.9 µM), usual class: inhibitors. hit rate 1.2% among 410,000. AID 1159524, 2015. FMDV antiviral cell-based qHTS; calls by dose curve; tested in HEK293T cells; note: read-out not given here; nearly all actives have a fitted effect of over 45% in size
Hits are given with their value; - = inactive; ? = inconclusive; . = no result given.

SMILES	MARV entry inh	HCMV antiviral	LASV entry inh	FMDV inh
CCCC(=O)N1CCCC(c2cc(C(=O)Nc3ccccc3)no2)C1 (stereo unspecified)	.	?	.	20µM
CC(C)(C)OC(=O)N1CC=C2C(C#N)=C(N)C(C#N)(C#N)C(c3cccs3)C2C1 (stereo unspecified)	-	-	-	22.4µM
Cc1cc(=O)n2c3ccccc3n(CC(O)CN3CCOCC3)c2c1C#N (stereo unspecified)	-	-	-	-
Cc1ccc(N(C)/N=C/c2ccc(Cl)cc2Cl)nn1	.	-67.5	.	-
O=C(N/N=C/c1ccc(-c2ccccc2[N+](=O)[O-])o1)[C@H]1C[C@@H]1c1ccccc1	?	?	0.82µM	-
CCOC(=O)C(Cc1ccccc1)(Nc1ccccc1)C(O)c1ccc([N+](=O)[O-])cc1 (stereo unspecified)	.	-	.	.
C=CCNc1nc2c(c(=O)n(C)c(=O)n2C)n1CCCCCC	?	-96.5	-	14.1µM
Cc1nn(-c2ccccc2)c(C)c1/C=N/NC(=O)c1ccc(F)cc1	.	-	.	-
CC1CCCCN1C(=O)Cn1cc(C=O)c2ccccc21 (stereo unspecified)	-	-	-	-
COc1ccc(-c2noc(CSc3nc4ccccc4[nH]3)n2)cc1OC	-	-60.1	-	?
CC(=O)c1ccc(Oc2nc(C)nc3c2oc2ccccc23)cc1	.	-	-	?
O=C(CN1c2ccc(Br)cc2-c2ccccc2S1(=O)=O)N1CCCCC1	?	-	-	-
Cc1ccc(-n2nnnc2Sc2ccc(S(=O)(=O)NCCN(C)C)cc2[N+](=O)[O-])cc1	9.2µM	-100	?	13µM
CCn1c2ccccc2c2cc(/C=N/NC(=O)c3ccncc3)ccc21	?	-	5.6µM	-
COc1ccc(NC(=O)C2Cc3c(-c4cccc(C(C)=O)c4)ccnc3O2)cc1 (stereo unspecified)	.	?	.	-
O=C(c1cc(-c2ccncc2)nc2ccc(Br)cc12)N1CCN(c2ccccn2)CC1	5.62µM	-	?	?
Cc1nc2ncnn2c(N2CCN(c3cccc(C(F)(F)F)c3)CC2)c1C	-	-101	?	?
COc1ccccc1CNC(=O)COC(=O)/C=C/c1cccs1	-	-	-	-
O=C(COc1ccccc1F)Nc1nnc(-c2ccncc2)s1	-	-	-	-
Cc1ccc(C)c(-c2cc(C(=O)Nc3nccs3)c3ccccc3n2)c1	-	-70.7	-	?
NC(=O)NN=C1CCC(OCc2ccccc2)CC1CC(=O)O (stereo unspecified)	.	-	.	-
COc1ccccc1N1CCN(Cc2ccc(O)c3ncccc23)CC1	?	-91	10µM	?
COc1ccc(C(C)(C)C)cc1NC(=O)c1[nH]c(C)c(C(C)=O)c1C	10µM	-	11µM	-
COCC(=O)Nc1cc(C(=O)N2CCCC(C(C)=O)C2)cc2nc(-c3ccccc3)n(C)c12 (stereo unspecified)	.	.	.	-
Cc1cc(NC(=O)c2cc(-c3ccccc3C)nc3ccccc23)no1	-	-74.4	-	-
SMILES	MARV entry inh	HCMV antiviral	LASV entry inh	FMDV inh
CSc1cccc(NC(=O)c2cc3c(COC(C)=O)cnc(C)c3oc2=O)c1	.	-	-	-
Cc1cccc2sc(NC(=O)CN(C)S(=O)(=O)c3ccc(Br)s3)nc12	?	-	?	?
Cc1cccc(Nc2nc(N)c([N+](=O)[O-])c(N3CCOCC3)n2)c1	5.62µM	-	-	?
CN(C)CCCN(C(=O)c1ccc(S(=O)(=O)N(C)C2CCCCC2)cc1)c1nc2ccc(F)cc2s1	?	-	?	-
CC(=O)Nc1c(C(=O)Nc2cccc(C)c2)nnn1-c1ccc(C)cc1	-	-62	?	-
C=CCN=C1NC(c2cccc(C(F)(F)F)c2)C(C(=O)OC)=C(C)N1CC (stereo unspecified)	-	.	.	.
O=C1CC(c2ccccc2)NC(=O)N1 (stereo unspecified)	-	-99	-	-
COCCn1c(SCC(=O)Nc2ccc(S(N)(=O)=O)cc2)nc2ccccc21	?	-	-	-
COc1ccccc1CNc1ccnc(-c2ccccc2C(F)(F)F)n1	.	.	.	-
COc1cc(C(=O)O/N=C(\N)Cc2ccc([N+](=O)[O-])cc2)cc(OC)c1OC	2.5µM	?	3.2µM	?
CCN(Cc1ccccc1)S(=O)(=O)c1cc(C(=O)NC2CCCCCC2)ccc1OC	?	-	?	-
Cc1cccc2c(C(=O)N3CCN(c4ccccn4)CC3)cc(-c3cccc(Br)c3)nc12	.	?	.	25.1µM
CN(C)Cc1c(C(=O)N/N=C/c2cccc(OCc3c(F)cccc3Cl)c2)nnn1-c1nonc1N	.	-86.1	.	?
Cc1nc2c(-c3ccccc3)c[nH]n2c(=O)c1Cc1ccccc1	9.2µM	-99.0	?	-
C(=C\c1nc(N2CCCC2)c2ccccc2n1)/c1ccccc1	7.1µM	-72	?	?
Cc1ccc(OCCCC(=O)Nc2ccc(S(=O)(=O)N3CCOCC3)cc2)cc1	.	-63	.	?
Cc1cc(=O)n2c3ccccc3n(CC(O)CN3CCCCC3)c2c1C#N (stereo unspecified)	?	-87	-	.
CCc1cc(C(=O)NCC2Cc3cc(-c4ccccc4C(C)=O)ccc3O2)no1 (stereo unspecified)	.	.	.	-
COc1cc(OC)c(NC(=O)c2cnn(-c3ccccc3)c2-n2cccc2)cc1Cl	-	-	-	-
COc1cc(C(=O)OCC(=O)c2c[nH]c3ccccc23)ccc1OCC(=O)N1CCOCC1	-	-64	?	-
Cc1cc(N2CCN(C)CC2)nc2ccc(NC(=O)Nc3ccccc3)cc12	.	?	-	-
COc1ccc(-c2nnc(SCc3cc(=O)c4cc(C)cc(C)c4[nH]3)n2C)cc1	.	-66	-	16µM
CCC1CCCCN1CCCNC(=O)c1ccc2c(c1)N(Cc1ccccc1)C(=O)c1ccccc1S2(=O)=O (stereo unspecified)	?	?	-	-
Cc1ccc(Sc2nnc(-c3ccccc3)cc2C#N)cc1	-	-	-	-
CC(=NNc1cc(C)c2ccccc2n1)c1ccccn1	.	-98	.	.
SMILES	MARV entry inh	HCMV antiviral	LASV entry inh	FMDV inh
COc1cccc(CCc2ccccc2OCC[C@@H]2C[C@@H](O)CN2C)c1	.	.	.	-
Cn1cc(CN2CCCC(CNC(=O)c3ccc4c(c3)OCO4)C2)c2ccccc21 (stereo unspecified)	7.9µM	-	-	-
CN(C)C=NC(=O)c1cc(C(=O)c2ccc(Cl)cc2)c[nH]1	-	-63	-	-
Cc1cccc(-n2[nH]c3c4c(ccc3c2=O)C(=O)c2ccccc2C4=O)c1	-	-	-	-
CCOC(=O)C1=CCN(S(=O)(=O)c2ccccc2Br)C1c1cccc(C)c1 (stereo unspecified)	.	-	.	-
COc1ccc([C@H]2C[C@H](O)[C@@H](n3cc(-c4ccc(F)cc4)nn3)CN2Cc2cccs2)cc1	.	-67.1	?	?
Cc1ccc(NC(=O)c2ccc3c(c2)OCCO3)cc1C	?	-	?	12.6µM
COC(=O)C1=C(C)N(C)C(=O)NC1c1cc2c(cc1Br)OCO2 (stereo unspecified)	.	-	.	-
